An excerpt weighted towards active compounds, which were near 1.8% of everything screened.
Pyk2 oligo antag = antagonists of Pyk2 self-association, primary screen, Q293 cells, FERM NanoBiT luminescence, HTS; active compounds read low; z-score (the deposit names both 25 µM and 10 µM); AID 1347419, 2020; Protein-tyrosine kinase 2-beta (Homo sapiens), Q14289; actives 0.83% (n = 99,000);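 active = Z-score of -3 or lower, scaled per plate to the spread of control and sample wells; inactive = z-score above -3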;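 also: negative z-score means lost luminescence so less FERM oligomerization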
FAK blocker = FAK kinase inhibitors, primary screen, biochemical | biochemical FAK kinase activity assay | actives 0.84% (n = 97,000) | Focal adhesion kinase 1 (Homo sapiens), Q05397 | inhibition, %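 (tested at 7 µM)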
CD11b adhes enh = enhancers of CD11b/CD18 adhesion to fibrinogen, primary screen, K562 cells, luminescence | activation, % at 10 µM | actives 0.07% (n = 93,000) | Integrin beta-2 (Homo sapiens) + Integrin alpha-M (Homo sapiens), P05107+P11215 | ATPlite luminescence;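 active = 10 µM primary screen giving 50% or more activity, confirmed by 40% or more on retest at that dose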
Mac1 fbg inh = inhibitors of CD11b/CD18 adhesion to fibrinogen, primary screen, K562 cells, luminescence. inhibition, % at 10 µM. actives 0.54% (n = 93,000). ATPlite luminescence; Mn2+ added to activate the integrin. AID 1497, 2009. Integrin beta-2 (Homo sapiens) + Integrin alpha-M (Homo sapiens), P05107+P11215;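 active = primary inhibition of 50% or more at 10 µM, then 40% or more on retest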
FAK inh conf = FAK kinase inhibitors, retest, confirmation, biochemical; shares compounds with FAK blocker; FAK kinase biochemical inhibition assay; inhibition, % at 7 µM; actives 28% (n = 750); AID 794, 2007
Each line names hits and unclear results; the compound was inactive in the other large screens (follow-up assays come after a bar, where shown). Rule as the data show it, unless noted: active = inhibition above about 19%; inactive = the rest.

COCCNC(=O)c1cccc(Nc2nc(-c3ccccc3)c3cc(Cl)ccc3n2)c1	none (no result: Pyk2 oligo antag, FAK blocker)
Cc1ccc(S(=O)(=O)/N=C(\CN2CCCCC2)N2CCOCC2)cc1	none
Cc1ccc(Cl)c(OCC(=O)OCC(=O)NC2CCCc3ccccc32)c1 (stereo not drawn)	none (no result: Pyk2 oligo antag, FAK blocker)
C=CCn1c(P(=O)(O)c2ccccc2)nc2ccccc21	FAK blocker 35 (no result: CD11b adhes enh, Mac1 fbg inh) | FAK inh conf 24
COc1ccc(-n2c(COc3ccc(C)cc3)nnc2SCC(N)=O)cc1	none
COc1ccc(S(=O)(=O)N(CC(=O)NCC2CCCO2)c2ccc(F)cc2)cc1OC (stereo not drawn)	none
CCOc1ccc(C(=O)Nc2cccc(-c3cc4ccccc4oc3=O)c2)cc1[N+](=O)[O-]	FAK blocker 29.5 (no result: CD11b adhes enh, Mac1 fbg inh) | FAK inh conf inactive
Nc1cc(-c2ccc(Br)cc2)nn1S(=O)(=O)c1ccccc1	none (no result: Pyk2 oligo antag)
CCOc1ccc(-c2nnc3sc(COc4ccc(Cl)cc4)nn23)cc1	FAK blocker 21 | FAK inh conf inactive
CC(=O)NC1=C(C#N)C(c2ccccc2)c2c(ccc3ccccc23)O1 (stereo not drawn)	none
Nc1ccc(-n2cnc3cc([N+](=O)[O-])ccc32)cc1	FAK blocker 26 | FAK inh conf inactive
COc1ccc(NC(=O)c2cccc(Cn3cc(Br)cn3)c2)cn1	none
Cc1cc(NCCCN)nc(-c2ccccc2O)n1	FAK blocker 20.8 | FAK inh conf inactive
O=C1CN(C(=O)c2ccccc2)c2ccccc2N1	none
Cc1cc(C)c2oc(-c3ccc(C)c(NC(=S)NC(=O)c4cccs4)c3)nc2c1	Pyk2 oligo antag -3.67 (no result: CD11b adhes enh, Mac1 fbg inh)
Cc1ccc(-c2nc3ccccc3c(C(=O)NCc3cccs3)c2C)cc1	none
Cc1c(Cl)c([N+](=O)[O-])nn1CC(=O)NC(C)C1CC2CCC1C2 (stereo not drawn)	none
CCCc1nc2sc3ccccc3c(=O)c2c(=O)n1Cc1ccco1	FAK blocker 22.1 | FAK inh conf inactive
CCCCn1c(CN2CCN(c3cccc(Cl)c3)CC2)nc2c1c(=O)n(C)c(=O)n2C	none
CC(=O)[C@H]1[C@@H]2C(=O)N(c3cccc(Cl)c3)C(=O)[C@@H]2[C@H]2c3ccccc3C=CN21	FAK blocker 22.9 | FAK inh conf inactive
CCOC(=O)C(CC)n1nc(C)n2c(cc3occc32)c1=O (stereo not drawn)	none
CCOC(=O)C1=C(c2ccccc2)NC(=S)NC1c1cc([N+](=O)[O-])ccc1OC (stereo not drawn)	Pyk2 oligo antag -4
CC(C)(C)n1nc(-c2ccc(Cl)cc2)c2c(N)ncnc21	FAK blocker 26.4 (no result: CD11b adhes enh, Mac1 fbg inh) | FAK inh conf inactive
O=C1NC(=S)N/C1=C/c1ccc(-c2c(Br)cc([N+](=O)[O-])cc2Br)o1	FAK blocker 35.6 (no result: Pyk2 oligo antag) | FAK inh conf inactive
COc1ccc(CN(C)C2c3ccccc3-c3ccccc32)cc1	none (no result: Pyk2 oligo antag, FAK blocker)
CCc1c(C)nc(SCC(=O)c2cccs2)c(C#N)c1C	FAK blocker 30.4 | FAK inh conf 25.9
Cc1ccc(NCc2ccccc2O)cc1	none
O=C(NNc1ccccc1[N+](=O)[O-])Nc1ccccc1	FAK blocker 21 | FAK inh conf inactive
CCOC(=O)Oc1ccc2c(=O)c(Oc3cccc(C)c3)coc2c1	none (no result: CD11b adhes enh, Mac1 fbg inh)
CCc1cccc(CC)c1NC(=O)COn1nnc2ccc(C(F)(F)F)cc21	none (no result: Pyk2 oligo antag, FAK blocker)
COc1cc(/C=C(/C#N)c2nc3ccccc3[nH]2)ccc1OCc1ccc(C(=O)O)o1	none
COc1ccc2c(C)cc(Sc3nnnn3-c3ccccc3)nc2c1	none (no result: Pyk2 oligo antag, FAK blocker)
CC(C)C(=O)NC(c1ccccc1Cl)c1c(O)ccc2ccccc12 (stereo not drawn)	Pyk2 oligo antag -3.8
COc1ccccc1OCC(=O)NNC(=O)C(=O)N1CCCC1	none (no result: Pyk2 oligo antag, FAK blocker)
CCn1c(SCC(=O)Nc2ccc3c(c2)c2ccccc2n3CC)nnc1-c1ccco1	FAK blocker 30 (no result: CD11b adhes enh, Mac1 fbg inh) | FAK inh conf inactive
O=C(Cc1ccccc1F)Nc1nc(-c2cccs2)cs1	none
CCN(CC)CCCOc1nc(C)nc2c1oc1ccccc12	FAK blocker 18.9 | FAK inh conf inactive
CCOC(=O)c1cc2sc(C)cc2n1CC(=O)N(CC)CC	FAK blocker 30 (no result: CD11b adhes enh, Mac1 fbg inh) | FAK inh conf inactive
Cc1ccc(CNc2ccc(O)cc2)cc1	FAK blocker 51.9 | FAK inh conf inactive
O=c1c(/C=N/O)c(Nc2ccccc2)nc2ccccn12	FAK blocker 50 | FAK inh conf 31
CCN(CC)C(=O)CC(c1ccc(F)cc1)c1ccc(OC)cc1 (stereo not drawn)	none (no result: Pyk2 oligo antag, FAK blocker)
O=C1N/C(=N\N=C\c2cccs2)SC1Cc1cccc(Cl)c1Cl (stereo not drawn)	none (no result: Pyk2 oligo antag, FAK blocker)
Cc1ccc(C(C2C(=O)CC(C)(C)CC2=O)C2C(=O)CC(C)(C)CC2=O)s1	FAK blocker 22 (no result: CD11b adhes enh, Mac1 fbg inh) | FAK inh conf inactive
O=S1(=O)N=C(Nc2ccc(N3CCOCC3)cc2)c2ccccc21	none (no result: CD11b adhes enh, Mac1 fbg inh)
NC(=O)C1=NOC(CNc2ncc(C(F)(F)F)cc2Cl)C1 (stereo not drawn)	none
Cc1n[nH]c(C)c1-c1nc2ccccc2[nH]1	FAK blocker 24 (no result: CD11b adhes enh, Mac1 fbg inh) | FAK inh conf inactive
CCOCCOC(=O)C1=C(C)NC2=C(C(=O)CC(c3cccs3)C2)C1c1ccsc1 (stereo not drawn)	FAK blocker 22 | FAK inh conf 21
O=C(c1ccco1)[C@@H]1[C@@H]2C(=O)N(c3ccc(Br)cc3)C(=O)[C@@H]2C2c3ccccc3C=CN21 (stereo partly drawn)	FAK blocker 19.2 | FAK inh conf inactive

High-throughput results (PubChem BioAssay)
